The list is not random: actives were taken first. Their share in the collection is about 2.5%.
TSG101-PTAP inh: TSG101-PTAP interaction inhibition, HIV-1 budding. Fluorescence polarization, FITC-PTAP peptide/Tsg101, 20 min. AID 1347069. Potency, µM (series often up to 115 µM), most hits filed as inhibitors. 44,000 tested, under 10 active; note: potency is the fitted concentration of half-maximal effect; 0% is about no effect
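Steps: Tsg101 binding domain (10 uM final) in HEPES pH 7.5/NaCl/Tween 20/EDTA/TCEP; add compound; add FITC-PTAP peptide (50 nM final); incubate 20 min r.t.; read polarization.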
DRV1 agonist: agonists of human resolvin D1 receptor DRV1 (GPR32). O75388. CHO-K1 GPR32 beta-arrestin PathHunter luminescence, 90 min; zero percent set by DMSO-only wells. activation, % at 76.9 µM. 48,000 tested, 2.5% active;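 active = activation of at least 60% and not above a set upper limit, about 1 call in 100 departs from these limits; inconclusive = activation of 40% to 60%, or above that upper limit; inactive = activation under 40%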; note: 0% is about no effect
Target sequence (O75388 whole entry, looked up): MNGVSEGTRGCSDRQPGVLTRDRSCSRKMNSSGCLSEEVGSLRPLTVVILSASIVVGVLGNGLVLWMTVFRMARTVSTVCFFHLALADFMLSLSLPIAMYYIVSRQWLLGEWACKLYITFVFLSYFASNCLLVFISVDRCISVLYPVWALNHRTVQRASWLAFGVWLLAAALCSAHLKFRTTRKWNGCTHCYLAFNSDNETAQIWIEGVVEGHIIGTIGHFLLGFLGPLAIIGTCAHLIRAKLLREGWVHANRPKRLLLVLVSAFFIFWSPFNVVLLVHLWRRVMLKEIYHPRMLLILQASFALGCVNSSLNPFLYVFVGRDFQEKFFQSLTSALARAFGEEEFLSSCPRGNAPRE
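PathHunter beta-arrestin recruitment in CHO-K1 cells stably expressing ProLink-tagged GPR32. Cells were exposed to compound for 90 min at 37 C, then chemiluminescence was read after 1 h detection at ambient temperature; DMSO served as basal control.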
GALK inh: GALK (human) enzyme inhibition. P51570. recombinant GALK, Kinase-Glo ATP luminescence, 1 h. Potency, µM (top dose mostly 57.5 µM), inactives show at the highest dose activity, negative = inhibition, usual class: inhibitors. 44,000 tested, under 10 active. AID 1347072;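 note: plate controls were full GALK reaction for no effect and reaction lacking GALK for full effect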
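Luminescent ATP-depletion readout (Kinase-Glo Plus) after 1 h room-temperature incubation of human GALK (5 nM) with galactose 100 µM and ATP 35 µM, pH 8.0 HEPES/Mg2+ buffer; compounds tested in qHTS format.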
B2AR arrestin ag: beta-arrestin recruitment by human beta2-adrenergic receptor ligands | P07550 | HTLA Tango cells, beta-arrestin recruitment, luciferase luminescence, 18 h | Potency, µM (doses to about 46.1 µM), most hits filed as activators | 44,000 tested, under 10 active | AID 1347077;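 note: potency is the fitted concentration of half-maximal effect; 0% = DMSO and full agonism = EC100 isoproterenol or metaproterenol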
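Tango cells expressing recombinant beta2-AR and beta-arrestin were treated with compounds (up to 46 microM titration) in DMEM with 1% FBS for 18 hr at 37 degrees C. Beta-arrestin recruitment drove tTA-dependent luciferase, read by luminescence; curves were fitted and classed.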
Starred values were filed as active, the others as inactive; i = inactive; ? = inconclusive; . = not tested or not shown. Unless noted, calls come from the whole dose curve; as a rule, active = well fitted curve in the direction sought with a large enough effect; inconclusive = small, poorly fitted or top-dose-only effect, or another doubt; inactive = no such curve, though single readings can be large; an effect the other way counts as inactive or inconclusive.

SMILES	TSG101-PTAP inh	DRV1 agonist	GALK inh	B2AR arrestin ag
C[C@]12CC[C@H](O)CC1=CC[C@@H]1[C@@H]2CC[C@]2(C)C(=O)CC[C@@H]12	.	73*	.	.
CC(Cc1ccccc1)N(C)Cc1ccco1 (centres undefined)	.	2	.	.
Nc1c(C(=O)Nc2ccc(Cl)cc2)sc2nc3c(cc12)N1CCC3CC1	i	77*	-4%	i
C[C@]12CCC(=O)C=C1CC[C@@H]1[C@@H]2CC[C@]2(C)C(=O)CC[C@@H]12	.	49	.	.
CC(Cc1ccccc1)NCCCCl (centres undefined)	.	-55	.	.
CCOC(=O)C1(c2ccccc2)CCN(CCc2ccc(N)cc2)CC1	.	5	.	.
FC(F)(F)c1cccc(C2=CCN(CCc3ccc4ccccc4c3)CC2)c1	.	100*	.	.
Fc1cc(Br)ccc1CBr	.	-11	.	.
C[C@]12Cc3cn[nH]c3C[C@@H]1CC[C@@H]1[C@@H]2CC[C@@]2(C)[C@H]1CC[C@]2(C)O	.	-36	.	.
COc1ccc(NC(=O)CCc2nc(C3=CCN(Cc4cccc(Cl)c4)CC3)no2)c(OC)c1	i	27	3%	i
Cc1cccc(CN2CC=C(c3noc(CCC(=O)Nc4ccc(C)c(F)c4)n3)CC2)c1	i	94*	1%	i
C[C@]12CC[C@H]3[C@@H](CCC4=CC(=O)CC[C@@H]43)[C@@H]1CC[C@@H]2OC(=O)CCc1ccco1	.	119*	.	.
CCOC(C(=O)OCCN(C)C)(c1ccccc1)c1ccccc1	.	-9	.	.
Nc1c(C(=O)Nc2ccc(Cl)c(C(F)(F)F)c2)sc2nc3c(cc12)N1CCC3CC1	i	?	0%	i
C[C@]12CCC(=O)C=C1CC[C@@H]1[C@H]3CC[C@](C)(O)[C@@]3(C)CC[C@@H]12	.	106*	.	.
C=CCC1=C(C)C(OC(=O)C2C(C=C(C)C)C2(C)C)CC1=O (centres undefined)	.	74*	.	.
CCC(COC(=O)c1cc(OC)c(OC)c(OC)c1)(c1ccccc1)N(C)C (centres undefined)	.	97*	.	.
C[C@]12Cc3nonc3C[C@@H]1CC[C@@H]1[C@@H]2CC[C@@]2(C)[C@H]1CC[C@]2(C)O	.	65*	.	.
COc1ccc(NC(=O)CCc2nc(C3=CCN(Cc4cccc(Cl)c4)CC3)no2)cc1OC	i	94*	-1%	i
CC[N+]1(CC)CCC(OC(=O)C(O)(c2ccccc2)c2ccccc2)C1 (centres undefined)	.	-9	.	.
